The results in this text go back to the supplement of paper PMC12024424.

Structures can show the parent of a compound that is named as a salt.

For assay [1], the system named is Staphylococcus aureus Sa2 (MRSA, cystic fibrosis isolate). Put plainly: growth reduction vs untreated control (OD550); higher = stronger antibacterial activity. The settings on record: 0.1 mM; 24 h. Here is the method:
(§1)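 Single-dose screen of the MedChem Express Drug Repurposing Library (0.1 mM, 1% DMSO) against planktonic MRSA S. aureus Sa2 (CF isolate) in TSB in 96-well plates, 37 °C aerobic, 24 h. Assays were run in triplicate and repeated twice.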

Assay [2] has the same test system. Put plainly: growth reduction vs untreated control (viable cell count); higher = stronger antibacterial activity; extreme values may be limits of the assay. The settings on record: 0.1 mM; 24 h. Here is the method:
as §1

As to `CCCCCCCCc1ccc(CCC(N)(CO)CO)cc1` [Fingolimod (hydrochloride)], the growth reduction in assay [1] and in assay [2] was 100% throughout.

Turning to `C=CC(=O)N1CC[C@@H](Oc2nc(Nc3ccc(N4CCC(N5CCN(C)CC5)CC4)cc3)c(C(N)=O)nc2CC)C1` [Naquotinib (mesylate)], the growth reduction is 99.6% in assay [1] and 100% in assay [2].

Regarding `CCN(CC)CCOc1ccc(/C(=C(/Cl)c2ccccc2)c2ccccc2)cc1` [Enclomiphene (citrate)], the growth reduction in assay [1] and in assay [2] was 100% throughout.

As to `N#Cc1ccc(Oc2ccc3c(c2)COB3O)cc1` [Crisaborole], the growth reduction in assay [1] and in assay [2] was 100% each time.

Turning to `C[C@H](CCC(=O)O)[C@H]1CC[C@H]2[C@@H]3CC[C@@H]4C[C@H](O)CC[C@]4(C)[C@H]3C[C@H](O)[C@]12C` [Deoxycholic acid], the figures for the growth reduction in assay [1] and in assay [2] were 98.3% and 100%, respectively.

In the case of `O=C(OCC(O)CO)c1ccccc1Nc1ccnc2cc(Cl)ccc12` (stereo not given) [Glafenine], the growth reduction in assay [1] and in assay [2] was 100% throughout.

As for `C=C[C@@H]1C[C@]1(NC(=O)[C@@H]1C[C@@H]2CN1C(=O)[C@H](C(C)(C)C)NC(=O)O[C@@H]1C[C@H]1CCCCCc1nc3ccc(OC)cc3nc1O2)C(=O)NS(=O)(=O)C1CC1` [Grazoprevir hydrate], the growth reduction in assay [1] and in assay [2] was 100% throughout.

Regarding `C=CC(=O)Nc1cc(Nc2nccc(-c3cn(C4CC4)c4ccccc34)n2)c(OC)cc1N(C)CCN(C)C` [Almonertinib], the growth reduction in assay [1] and in assay [2] was 100% throughout.

Take `O=C(Nc1ncc(SCCN2CCCC2)s1)[C@]1(c2ccc(S(=O)(=O)C3CC3)cc2)C[C@H]1C1CCCCC1` [Globalagliatin]: the growth reduction in assay [1] and in assay [2] was 100% throughout.

On to `CC(OC(=O)NCC1(CC(=O)O)CCCCC1)OC(=O)C(C)C` (stereo not given) [Gabapentin enacarbil], for which the growth reduction in assay [1] amounted to 90.4%; in assay [2], 93%.
